{"source": "PubChem BioAssay AID1950", "about": "(The Scripps Research Institute Molecular Screening Center, 2009)", "note": "Screen size: about 300,000 compounds; about 1,000 (0.33%) were called active. No stated cut-off is given here; in the data, active means inhibition above about 28%; inactive means the rest. Many of the other results were omitted from the sample, so actives are more common in it than they were.", "data": [{"system": "EBNA-1 (Epstein-Barr virus nuclear antigen 1), Human herpesvirus 4", "experiment": "EBNA-1 DNA-binding inhibitors, primary screen, biochemical, fluorescence polarization (AID 1950)", "settings": "at 14.8 µM, stronger effect = higher value", "values": [{"smiles": "Cc1cc(OCC(=O)NCC(O)c2ccccc2)c2c(C)c(C)c(=O)oc2c1", "note": "(stereo unspecified)", "inhibition": "3.74% (inactive)"}, {"smiles": "Nc1nnc(SCC(=O)Nc2ccc3nc(SCC(=O)Nc4ccccc4)sc3c2)s1", "inhibition": "45.6% (active)"}, {"smiles": "CCc1ccccc1NC(=O)c1ccc2snnc2c1", "inhibition": "-10.4% (inactive)"}, {"smiles": "Cc1ccc(NC(=O)c2cc(-c3ccccc3O)n[nH]2)cc1C", "inhibition": "-0.09% (inactive)"}, {"smiles": "Cc1ccn2c(=O)nc(SCC(=O)NCc3ccc(F)cc3)nc2c1", "inhibition": "-14.5% (inactive)"}, {"smiles": "CCOc1cccc(SCc2noc(C(=O)NC(C)C)c2C(=O)O)c1", "inhibition": "29.7% (active)"}, {"smiles": "CSc1nnc(SCc2nc3sc(C(=O)O)c(C)c3c(=O)[nH]2)s1", "inhibition": "4.86% (inactive)"}, {"smiles": "Cc1ccc(S(=O)(=O)N(CC(O)CN2C(=O)NC(C)(C)C2=O)c2cccc([N+](=O)[O-])c2)cc1", "note": "(stereo unspecified)", "inhibition": "-8.62% (inactive)"}, {"smiles": "COc1ccc(C(C(=O)NC2CCCC2)N(CCCO)C(=O)Cn2nnc(-c3ccc(C)o3)n2)cc1", "note": "(stereo unspecified)", "inhibition": "-26.3% (inactive)"}, {"smiles": "C=CCOC(=O)C1=C[C@H](c2ccc(Br)cc2)C[C@H](OCCCCO)O1", "inhibition": "8.07% (inactive)"}, {"smiles": "O=C(N/N=C/c1ccc(O)cc1)/C(=C/c1ccc([N+](=O)[O-])cc1)NC(=O)c1ccccc1", "inhibition": "11.3% (inactive)"}, {"smiles": "O=C(CCC(=O)OCc1cccc(C(=O)Oc2ccccc2)c1)Nc1cccc2ccccc12", "inhibition": "0.44% (inactive)"}, {"smiles": "CCOc1ccc(C(=O)Nc2ccncc2)cc1", "inhibition": "-2.27% (inactive)"}, {"smiles": "CCCCNC(=O)CCn1nc(-c2ccc(Cl)cc2)ccc1=O", "inhibition": "-9.91% (inactive)"}, {"smiles": "CCOc1ccc(N=C2NC(=O)S/C2=C\\c2ccc(O)cc2)cc1", "inhibition": "22% (inactive)"}, {"smiles": "CCC(=O)Nc1ccc(S(=O)(=O)NCC2CCCO2)cc1", "note": "(stereo unspecified)", "inhibition": "4.88% (inactive)"}, {"smiles": "CCc1ccc(NC(=O)Nc2ccncc2)cc1", "inhibition": "-0.73% (inactive)"}, {"smiles": "CC(C)C[C@H]1CN=C(Nc2ccccc2)N1CC1CCCCC1", "inhibition": "0.22% (inactive)"}, {"smiles": "CCCn1c(N)c(C(=O)CSc2nc3ccccc3c(=O)n2-c2ccc(OC)cc2)c(=O)[nH]c1=O", "inhibition": "5.25% (inactive)"}, {"smiles": "CC(CCN1CCN=C1N(C)C)c1ccccc1", "note": "(stereo unspecified)", "inhibition": "-6.72% (inactive)"}, {"smiles": "O=C(NNC(=O)c1cc2c(s1)CCCC2)c1ccccc1", "inhibition": "6.96% (inactive)"}, {"smiles": "Cn1c(=O)[nH]c(=O)c2c1[nH]c(=S)n2Cc1ccccc1", "inhibition": "9.15% (inactive)"}, {"smiles": "Cc1cc2oc(=O)cc(CN(C)Cc3ccc(OC(F)F)cc3)c2cc1Cl", "inhibition": "2.59% (inactive)"}, {"smiles": "CC(=O)Nc1ccc(S(=O)(=O)Nc2nccc(/C=C/c3ccccc3F)n2)cc1", "inhibition": "3.71% (inactive)"}, {"smiles": "CC(=O)NC(CC(=O)Nc1nc(-c2ccccc2)c(C(C)=O)s1)c1ccccc1", "note": "(stereo unspecified)", "inhibition": "6.2% (inactive)"}, {"smiles": "Cc1cc2nc3n(c2cc1C)CC1CC(C(=O)NCCC(C)C)N(C)C31", "note": "(stereo unspecified)", "inhibition": "-5.15% (inactive)"}, {"smiles": "Cc1cccc(N(CC(=O)Nc2ccc(-c3nc4ccc(C)cc4s3)cc2)S(C)(=O)=O)c1", "inhibition": "46.6% (active)"}, {"smiles": "O=C(CCCn1c(SCC(=O)c2ccc(F)cc2)nc2ccccc2c1=O)NCc1ccco1", "inhibition": "37.8% (active)"}, {"smiles": "CC(=O)N(C)c1ccc(NC(=O)C(F)(F)F)cc1", "inhibition": "-11.5% (inactive)"}, {"smiles": "CC(C)NC(=O)NC(=O)COC(=O)c1ccc(NC(=O)CC#N)cc1", "inhibition": "8.39% (inactive)"}, {"smiles": "CC1=NCCN1S(=O)(=O)c1cccc([N+](=O)[O-])c1", "inhibition": "-6.19% (inactive)"}, {"smiles": "Cc1[nH]n(C(N)=S)c(=O)c1N=Nc1ccc(Cl)cc1Cl", "inhibition": "27.7% (active)"}, {"smiles": "COC(=O)C1=C(C)N(C(C)c2ccccc2)C(=O)/C1=C\\c1ccco1", "note": "(stereo unspecified)", "inhibition": "9.16% (inactive)"}, {"smiles": "CC(Oc1ccc(Br)cc1)C(=O)NCC(c1ccco1)N1CCCCC1", "note": "(stereo unspecified)", "inhibition": "-5.29% (inactive)"}, {"smiles": "CCCS(=O)(=O)Nc1ccc(-c2cn3c(n2)SCC3)cc1", "inhibition": "-2.75% (inactive)"}, {"smiles": "COc1ccc(-c2ccc(Nc3ccc(S(=O)(=O)N4CCCC4)cc3)nn2)cc1OC", "inhibition": "61.7% (active)"}, {"smiles": "COC(=O)c1ccccc1NC(=O)CSc1nc2c(c(=O)[nH]1)CCC2", "inhibition": "-3.59% (inactive)"}, {"smiles": "CCN(CC)c1ccc2cc(C(N)=O)/c(=N\\NC(=O)c3ccncc3)oc2c1", "inhibition": "9.01% (inactive)"}, {"smiles": "CC(C)CNC(=O)C(=O)Nc1ccc(N(C)C)cc1", "inhibition": "-3.03% (inactive)"}, {"smiles": "COc1ccc(C(=O)CSc2nnc(NC(=O)C3CC(=O)N(c4cccc(OC)c4)C3)s2)cc1", "note": "(stereo unspecified)", "inhibition": "51.4% (active)"}, {"smiles": "COc1ccccc1NC(=O)CSc1nc2sc3c(c2c(=O)n1-c1ccccc1)CCN(C)C3", "inhibition": "-6.51% (inactive)"}, {"smiles": "O=C(CC(=O)N/N=C\\c1cccc(Cl)c1Cl)NCc1ccccc1", "inhibition": "0.69% (inactive)"}, {"smiles": "COc1ccc(-c2nonc2NC(=O)c2oc3ccc(F)cc3c2C)cc1OC", "inhibition": "34.8% (active)"}, {"smiles": "CCOc1ccc(-c2cn(S(=O)(=O)c3cccc4nsnc34)nc2N)cc1", "inhibition": "3.63% (inactive)"}, {"smiles": "O=C(Cc1ccccc1)Nc1cccc(NC(=O)c2ccccc2)c1", "inhibition": "-12.9% (inactive)"}, {"smiles": "Cc1cccc(-n2c(=O)c3c(C)c(C)sc3n(CC(N)=O)c2=O)c1", "inhibition": "-0.9% (inactive)"}, {"smiles": "COc1ccc(CCn2c(NCCCN3CCOCC3)nc3c2c(=O)[nH]c(=O)n3C)cc1", "inhibition": "5.1% (inactive)"}, {"smiles": "Cn1c(-c2ccc(F)cc2)cnc1SCC(=O)NCc1ccco1", "inhibition": "3.48% (inactive)"}, {"smiles": "O=C(Nc1ccccc1)OCc1cn(-c2ccc(Cl)cc2)nn1", "inhibition": "6.14% (inactive)"}, {"smiles": "CCc1nccn1S(=O)(=O)c1cccc([N+](=O)[O-])c1", "inhibition": "31.4% (active)"}, {"smiles": "Cc1cccc(N=Nc2c(C)[nH]n(-c3ccccc3)c2=O)c1", "inhibition": "-10.4% (inactive)"}, {"smiles": "O=C(Nc1ccccc1F)c1ccc(Cn2cc(Br)cn2)cc1", "inhibition": "-6.22% (inactive)"}, {"smiles": "N=c1n(Cc2ccc(Cl)cc2)c2ccccc2n1CC(O)c1ccco1", "note": "(stereo unspecified)", "inhibition": "-2.62% (inactive)"}, {"smiles": "COc1cccc(NC(=O)CCNS(=O)(=O)c2ccc3c(c2)oc(=O)n3C)c1", "inhibition": "-10.5% (inactive)"}, {"smiles": "CC(C)c1nnc(NC(=O)CCC(=O)N2CCN(c3cccc(Cl)c3)CC2)s1", "inhibition": "-2.44% (inactive)"}, {"smiles": "CCOCCCN(C)C1CCN(C(=O)c2oc3ccccc3c2NC(=O)Cc2cccc([N+](=O)[O-])c2)CC1", "inhibition": "-6.1% (inactive)"}, {"smiles": "CCOc1ccc(OCC)c(NC(=O)C(NS(=O)(=O)c2ccc3c(c2)oc(=O)n3C)C(C)C)c1", "note": "(stereo unspecified)", "inhibition": "38% (active)"}, {"smiles": "O=C(N/C(=C/c1ccc(Cl)cc1)C(=O)N1CCCCC1)c1ccco1", "inhibition": "7.31% (inactive)"}, {"smiles": "Cc1cc(=O)oc2cc(OCC(=O)Nc3nnc(C4CC4)s3)ccc12", "inhibition": "7.9% (inactive)"}, {"smiles": "CN(C)S(=O)(=O)c1cccc(-c2nn(-c3ccccc3)cc2/C=C2\\SC(=S)N(CC(=O)O)C2=O)c1", "inhibition": "1.09% (inactive)"}, {"smiles": "CCc1c(C)nc2ncnn2c1N1CCC(C(=O)NCc2ccc3c(c2)OCO3)CC1", "inhibition": "7.74% (inactive)"}, {"smiles": "COc1ccc(C(=O)Nc2cccc(NC(=O)c3ccc(OC)cc3OC)n2)c(OC)c1", "inhibition": "64.7% (active)"}, {"smiles": "COc1ccc(CCNC(=O)C2CCCN(S(=O)(=O)c3ccc(OC)cc3)C2)cc1", "note": "(stereo unspecified)", "inhibition": "5.18% (inactive)"}, {"smiles": "CCc1nonc1NC(=O)c1oc2ccc(Cl)cc2c1C", "inhibition": "7.96% (inactive)"}, {"smiles": "O=C(CN1CCSCC1)N/N=C/c1ccc(F)cc1", "inhibition": "10.8% (inactive)"}, {"smiles": "CN1CCC(=NNC(=O)CN(c2cccc(Cl)c2)S(C)(=O)=O)CC1", "inhibition": "-1.28% (inactive)"}, {"smiles": "Cc1ccc(NS(=O)(=O)c2ccc3c(c2)n(C)c(=O)c(=O)n3C)c(C)c1", "inhibition": "-9.29% (inactive)"}, {"smiles": "COc1cccc(-n2c(SCC(=O)c3c[nH]c4ccccc34)nc3ccccc3c2=O)c1", "inhibition": "46.8% (active)"}, {"smiles": "CCOc1ccc(C(=O)NC(=S)Nc2ccc(NC(=O)C(C)C)cc2)cc1[N+](=O)[O-]", "inhibition": "43.3% (active)"}, {"smiles": "Cc1[nH]c(C)c(S(=O)(=O)N2CCC(C)CC2)c1C(=O)N1CCCC1", "inhibition": "14.2% (inactive)"}, {"smiles": "O=C(Nc1cccc(NC(=O)c2cccc(F)c2)c1)c1ccccc1", "inhibition": "-2.13% (inactive)"}, {"smiles": "Cc1sc2c(c1C)c(=O)n(-c1ccccc1)c(=O)n2CC(=O)NCC1CCCO1", "note": "(stereo unspecified)", "inhibition": "1.39% (inactive)"}, {"smiles": "O=C(CCCn1c(SCC(=O)c2ccccc2)nc2ccccc2c1=O)NCC1CCCO1", "note": "(stereo unspecified)", "inhibition": "1.63% (inactive)"}, {"smiles": "O=C(COc1ccc([N+](=O)[O-])cc1)Nc1cccc(C(=O)Nc2ccccc2C(=O)O)c1", "inhibition": "8.21% (inactive)"}, {"smiles": "COc1ccc(CN2C(=O)CC(Cc3ccc(C)cc3)C2=O)cc1OC", "note": "(stereo unspecified)", "inhibition": "9.56% (inactive)"}, {"smiles": "CCCn1nnnc1NCc1ccc(CC)cc1", "inhibition": "10.3% (inactive)"}, {"smiles": "CCOC(=O)c1ccc(NC(=O)C2CC(=O)Nc3nc4ccccc4n32)cc1", "note": "(stereo unspecified)", "inhibition": "30.4% (active)"}, {"smiles": "CC(=O)NNC(=O)c1csc(Cc2c(Cl)sc3ccc(Cl)cc23)n1", "inhibition": "-5.11% (inactive)"}, {"smiles": "COc1ccc(C23NCCN2C(=O)c2ccccc23)cc1", "note": "(stereo unspecified)", "inhibition": "-4.33% (inactive)"}, {"smiles": "COc1ccc(C)cc1NC(=O)NCCCCc1ccccc1", "inhibition": "2.71% (inactive)"}, {"smiles": "Oc1cccc2ccc(/C=C/c3ccc(Br)s3)nc12", "inhibition": "7.77% (inactive)"}, {"smiles": "COc1cccc(N2CC(NS(=O)(=O)c3cccs3)CC2=O)c1", "note": "(stereo unspecified)", "inhibition": "-3.98% (inactive)"}, {"smiles": "Oc1ccccc1CNc1ncc(Br)cc1Br", "inhibition": "-8.83% (inactive)"}, {"smiles": "O=C(Nc1cccc(O)c1)c1ccc(C(=O)c2ccccc2)o1", "inhibition": "10.1% (inactive)"}, {"smiles": "CCOC(=O)Cc1csc(NC(=O)COc2ccc3c(C)cc(=O)oc3c2)n1", "inhibition": "-2.07% (inactive)"}, {"smiles": "Cc1ccc(C(=O)NNC(=O)c2cc3cc4ccccc4nc3s2)cc1", "inhibition": "66.7% (active)"}, {"smiles": "Cc1ccc(O)c(-c2cc(C(=O)NCc3ccccc3)[nH]n2)c1", "inhibition": "30.8% (active)"}, {"smiles": "CC(=O)Nc1ccc(S(=O)(=O)NCC(=O)OCc2cc(=O)oc3ccc4ccccc4c23)cc1", "inhibition": "35.2% (active)"}, {"smiles": "Cc1nonc1NC(=O)c1oc2ccccc2c1C", "inhibition": "1.17% (inactive)"}, {"smiles": "COc1ccc(Cc2nnc(NC(=O)c3ccc(OC)cc3OC)s2)cc1", "inhibition": "-11.6% (inactive)"}, {"smiles": "CCOc1[nH]n(-c2ccc(Cl)cc2)c(=O)c1C=Nc1ccc(O)cc1", "inhibition": "36.6% (active)"}]}]}
